Hits are enriched below; roughly 9.9% of the tested compounds scored in any of these assays.
MCF10A rerep: induces DNA re-replication in MCF 10a normal breast cells; MCF 10A DNA re-replication, Hoechst nuclear intensity, 48 h; Potency, µM (titrated, usually from 46.1 µM), without a hit: at the highest dose activity, positive = re-replication, most hits filed as activators; AID 624296; 350,000 compounds, 2.9% hits; also: potency is read from the fitted curve at half-maximal effect; % of control where 0% means no effect; nearly all actives have a fitted effect of over 50% in size
KB-V1 cytotox: KB-V1 MDR subline cytotoxicity | 400,000 compounds, 3.4% hits | KB-V1 MDR cells viability, CellTiter-Glo, 72 h | AID 1347076 | Potency, µM (titrated, usually from 46.1 µM), actives largely listed as cytotoxic; also: potency is read from the fitted curve at half-maximal effect; % is scaled to controls: 0 for no effect and ±100 for the full control effect; nearly all actives have a fitted effect of over 60% in size
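KB-V1 cells (P-gp-expressing MDR subline of KB-3-1) in phenol-red-free DMEM with 10% FBS were exposed to library compounds over a concentration series for 72 h at 37 degrees C. Viability read by CellTiter-Glo luminescence; concentration-effect curves fitted after normalization.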
SW480 rerep: DNA re-replication induction in SW480 cells; SW480 DNA re-replication, Hoechst DNA content imaging, 48 h; Potency, µM (titrated, usually from 46.1 µM), inactives show at the highest dose re-replication activation, most hits filed as activators; 340,000 compounds, 1.8% hits; also: potency is read from the fitted curve at half-maximal effect; % of control where 0% means no effect; nearly all actives have a fitted effect of over 55% in size
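Quantitative HTS format with DMSO vehicle controls; 48 hr drug incubation at 37 C, then 40 min Hoechst staining and scanning imager measurement at 405 nm excitation.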
IL-1B inflam inh: inhibitors of inflammasome signaling (IL-1 beta secretion). activity change, % at 57.5 µM. 360,000 compounds, 4.7% hits. THP-1 LPS/ATP IL-1B secretion, AlphaLISA, 16 h; stronger effect = lower value. AID 743279; in the data active = activity change below about -50%; inconclusive = mostly about -30% to -49%; also: % is scaled to controls: 0 for no effect and ±100 for the full control effect
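THP-1 cells pretreated 1 hr with compounds (up to 57.5 uM final), then stimulated with LPS (250 ng/mL final) plus ATP (1.25 mM final); secreted IL-1B measured by AlphaLISA after 16 hr, decreased signal indicating inhibition.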
KB-3-1 tox: kills parental KB-3-1 adenocarcinoma cells; 400,000 compounds, 1.4% hits; KB-3-1 viability, CellTiter-Glo ATP luminescence, 72 h; AID 1347075; Potency, µM (top dose mostly 46.1 µM), most hits filed as cytotoxic; also: potency is read from the fitted curve at half-maximal effect; % is scaled to controls: 0 for no effect and ±100 for the full control effect; nearly all actives have a fitted effect of over 60% in size
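Screening of KB-3-1 cells (DMEM, 10% FBS, phenol-red free) ran from lowest to highest compound concentration; after 72 h at 37 °C viability was read luminescently and curves fitted.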
An asterisk follows results filed as active. Unless noted, calls follow the shape of the dose curve; as a rule, active = well fitted curve in the direction sought with a large enough effect; inconclusive = small, poorly fitted or top-dose-only effect, or another doubt; inactive = no such curve, though single readings can be large; an effect the other way counts as inactive or inconclusive.

Screening Cc1occc1C(=O)Nc1ccc2c(c1)OCCO2 returned MCF10A rerep -1%, KB-V1 cytotox 13µM*, SW480 rerep -2%, IL-1B inflam inh -5 and KB-3-1 tox inactive.
For Cc1n[nH]c(C)c1N=Nc1ccc(Br)cc1 the results were MCF10A rerep inconclusive, KB-V1 cytotox inconclusive, SW480 rerep -14%, IL-1B inflam inh -30 and KB-3-1 tox 16µM*.
Screening CN(C)CCCN(C(=O)CCSc1ccccc1)c1nc2cc3c(cc2s1)OCO3 returned MCF10A rerep inconclusive, KB-V1 cytotox inconclusive, SW480 rerep 30%, IL-1B inflam inh -104* and KB-3-1 tox inconclusive.
Screening CN(CCc1ccccc1)C(=O)c1ccc(NC(=O)Cc2ccc(NC(=O)C3CCN(C(=O)C4CC4)CC3)cc2)cc1 returned MCF10A rerep -16%, KB-V1 cytotox inactive, SW480 rerep inconclusive, IL-1B inflam inh -56* and KB-3-1 tox inactive.
For Cc1cn(-c2cc(NC(=O)c3ccc(C)c(NC(=O)c4cccc(-c5cn[nH]c(=O)c5)c4)c3)cc(C(F)(F)F)c2)cn1 the results were MCF10A rerep inconclusive, KB-V1 cytotox inactive, SW480 rerep 0%, IL-1B inflam inh -94* and KB-3-1 tox inactive.
`Cc1ccc(C(C(=O)NCc2ccccc2)N(C(=O)c2ccccn2)c2ccccc2)o1` (centres undefined) gave MCF10A rerep 3%, KB-V1 cytotox inactive, SW480 rerep -14%, IL-1B inflam inh -8 and KB-3-1 tox inactive.
`Cc1cc(Nc2ccccc2C(=O)O)n2ncnc2n1` gave KB-V1 cytotox inconclusive, IL-1B inflam inh -11 and KB-3-1 tox inactive.
`O=C(NC(=S)Nc1ccc(CN2CCOCC2)cc1)c1ccco1` gave MCF10A rerep -24%, KB-V1 cytotox inactive, SW480 rerep -2% and KB-3-1 tox inactive.
For COc1ccccc1/C=N/NC(=O)c1cc2c(OC)c(OC)ccc2[nH]1 the results were MCF10A rerep inconclusive, KB-V1 cytotox inconclusive, SW480 rerep inconclusive, IL-1B inflam inh 32 and KB-3-1 tox inconclusive.
`COCCOC(=O)c1c(C)oc2c1cc(NS(=O)(=O)c1ccc(Cl)c(C)c1)c1ccccc12` gave KB-V1 cytotox inactive and KB-3-1 tox inactive.
COc1ccc(CNC(=O)CSCc2ccccc2Cl)cc1 was read as MCF10A rerep 13%, KB-V1 cytotox inactive, SW480 rerep 0%, IL-1B inflam inh 13 and KB-3-1 tox inactive.
Screening C#CCNC(=O)C[C@@H]1C[C@@]2(C(=O)OC)CC(C)(C)CC=C2N(Cc2ccccc2)C1=O returned KB-V1 cytotox inconclusive, IL-1B inflam inh 5 and KB-3-1 tox inactive.
For CSc1nc2nccc(-c3ccc(Cl)cc3)n2n1 the results were MCF10A rerep 2%, KB-V1 cytotox inactive, SW480 rerep -4%, IL-1B inflam inh -16 and KB-3-1 tox inactive.
`CN1CCN(c2ccc(-c3cccc(NC(=O)COc4ccc(Cl)cc4)c3)nn2)CC1` gave MCF10A rerep inconclusive, KB-V1 cytotox inactive, SW480 rerep -5%, IL-1B inflam inh -70* and KB-3-1 tox inconclusive.
`COc1cc(OC)c(N(C)C(=O)c2cn(C3CCCC3)c(=O)c3c2c2ccccc2n3C)cc1Cl` gave KB-V1 cytotox inactive and KB-3-1 tox inactive.
`COC(=O)c1cccc(NC(=S)Nc2cccc(Cl)c2C)c1` gave MCF10A rerep -4%, KB-V1 cytotox inactive, SW480 rerep 1%, IL-1B inflam inh -7 and KB-3-1 tox inactive.
For Cc1c(C(=O)NCCSCc2ccccc2)cccc1[N+](=O)[O-] the results were MCF10A rerep 11%, KB-V1 cytotox inactive, SW480 rerep 4%, IL-1B inflam inh -57* and KB-3-1 tox inactive.
For O=C(Nc1ccc(N2CCN(C(=O)c3ccc(Cl)cc3)CC2)cc1)c1ccc2c(c1)OCCO2 the results were MCF10A rerep 6%, KB-V1 cytotox inactive, SW480 rerep 2%, IL-1B inflam inh -61* and KB-3-1 tox inactive.
For Cc1ccc(C(=O)NCCc2cc3ccc(C)c(C)c3[nH]c2=O)cc1[N+](=O)[O-] the results were MCF10A rerep 2%, KB-V1 cytotox 4.1µM*, SW480 rerep inconclusive, IL-1B inflam inh -17 and KB-3-1 tox inactive.
Screening Cc1ccc(NC(=O)c2cc(S(=O)(=O)N3CCCCC3)cs2)cc1 returned MCF10A rerep inconclusive, KB-V1 cytotox 15µM*, SW480 rerep 0%, IL-1B inflam inh -73* and KB-3-1 tox inconclusive.
`C=CCc1c(C)[nH]c2c(OC)cccc2c1=S` gave MCF10A rerep 0%, KB-V1 cytotox inactive, SW480 rerep -97%, IL-1B inflam inh 8 and KB-3-1 tox inactive.
Screening O=C(O)c1ccc(Cl)c(S(=O)(=O)N(Cc2ccccc2)c2ccc(F)cc2)c1 returned MCF10A rerep inconclusive, KB-V1 cytotox inconclusive, SW480 rerep 2%, IL-1B inflam inh 13 and KB-3-1 tox inactive.
`CC1(C)N=C(SCC(=O)Nc2ccccc2)C(c2ccc(Cl)cc2)=N1` gave MCF10A rerep inconclusive, KB-V1 cytotox inconclusive, SW480 rerep -3%, IL-1B inflam inh -93* and KB-3-1 tox inactive.
`O=c1c2ccccc2n(CC(O)CN2CCCCC2)c2ccccc12` (centres undefined) gave MCF10A rerep 21µM*, KB-V1 cytotox inconclusive, SW480 rerep 7.3µM* and KB-3-1 tox inactive.
Screening COc1ccccc1CCNC(C)CCc1ccc(O)cc1 (centres undefined) returned MCF10A rerep 10%, KB-V1 cytotox inactive, SW480 rerep 3%, IL-1B inflam inh -3 and KB-3-1 tox inactive.
Screening CN1CCN(CC(=O)Nc2nc3ccccc3s2)CC1 returned MCF10A rerep -2%, KB-V1 cytotox inactive, SW480 rerep -5%, IL-1B inflam inh -7 and KB-3-1 tox inactive.
`O=C(Cc1ccc(S(=O)(=O)N2CCOCC2)s1)Nc1cc(C(F)(F)F)cc(C(F)(F)F)c1` gave MCF10A rerep 21µM*, KB-V1 cytotox inactive, SW480 rerep inconclusive, IL-1B inflam inh -60* and KB-3-1 tox inconclusive.
CCOC(=O)C1=C(COC(=O)c2ccc(OC)c(OC)c2OC)NC(=O)NC1C (centres undefined) was read as MCF10A rerep 1%, KB-V1 cytotox inconclusive, SW480 rerep 3%, IL-1B inflam inh -6 and KB-3-1 tox inactive.
Screening CCCC(=O)N1CCC1(C)C(=O)Nc1ccc2scnc2c1 (centres undefined) returned KB-V1 cytotox inactive, IL-1B inflam inh 18 and KB-3-1 tox inactive.
For CCN(CC)c1cc(CS(=O)c2ccccc2)nc(-c2ccccc2)n1 (centres undefined) the results were MCF10A rerep inconclusive, KB-V1 cytotox inactive, SW480 rerep 1%, IL-1B inflam inh -50* and KB-3-1 tox inactive.
Screening CCOC(=O)c1ccc(N2CCN(c3cc(C)ccc3C)CC2)c(N)c1 returned MCF10A rerep 18µM*, KB-V1 cytotox inactive, SW480 rerep inconclusive, IL-1B inflam inh -13 and KB-3-1 tox inactive.
